Of roughly 8,800 targets only a part is listed; those with a hit were picked by preference. About 0.5% of all pairs of compound and target were hits. Values without a mark were called inactive.

Sequence of UniProt Q9NSV4 (Q9NSV4 whole entry, looked up): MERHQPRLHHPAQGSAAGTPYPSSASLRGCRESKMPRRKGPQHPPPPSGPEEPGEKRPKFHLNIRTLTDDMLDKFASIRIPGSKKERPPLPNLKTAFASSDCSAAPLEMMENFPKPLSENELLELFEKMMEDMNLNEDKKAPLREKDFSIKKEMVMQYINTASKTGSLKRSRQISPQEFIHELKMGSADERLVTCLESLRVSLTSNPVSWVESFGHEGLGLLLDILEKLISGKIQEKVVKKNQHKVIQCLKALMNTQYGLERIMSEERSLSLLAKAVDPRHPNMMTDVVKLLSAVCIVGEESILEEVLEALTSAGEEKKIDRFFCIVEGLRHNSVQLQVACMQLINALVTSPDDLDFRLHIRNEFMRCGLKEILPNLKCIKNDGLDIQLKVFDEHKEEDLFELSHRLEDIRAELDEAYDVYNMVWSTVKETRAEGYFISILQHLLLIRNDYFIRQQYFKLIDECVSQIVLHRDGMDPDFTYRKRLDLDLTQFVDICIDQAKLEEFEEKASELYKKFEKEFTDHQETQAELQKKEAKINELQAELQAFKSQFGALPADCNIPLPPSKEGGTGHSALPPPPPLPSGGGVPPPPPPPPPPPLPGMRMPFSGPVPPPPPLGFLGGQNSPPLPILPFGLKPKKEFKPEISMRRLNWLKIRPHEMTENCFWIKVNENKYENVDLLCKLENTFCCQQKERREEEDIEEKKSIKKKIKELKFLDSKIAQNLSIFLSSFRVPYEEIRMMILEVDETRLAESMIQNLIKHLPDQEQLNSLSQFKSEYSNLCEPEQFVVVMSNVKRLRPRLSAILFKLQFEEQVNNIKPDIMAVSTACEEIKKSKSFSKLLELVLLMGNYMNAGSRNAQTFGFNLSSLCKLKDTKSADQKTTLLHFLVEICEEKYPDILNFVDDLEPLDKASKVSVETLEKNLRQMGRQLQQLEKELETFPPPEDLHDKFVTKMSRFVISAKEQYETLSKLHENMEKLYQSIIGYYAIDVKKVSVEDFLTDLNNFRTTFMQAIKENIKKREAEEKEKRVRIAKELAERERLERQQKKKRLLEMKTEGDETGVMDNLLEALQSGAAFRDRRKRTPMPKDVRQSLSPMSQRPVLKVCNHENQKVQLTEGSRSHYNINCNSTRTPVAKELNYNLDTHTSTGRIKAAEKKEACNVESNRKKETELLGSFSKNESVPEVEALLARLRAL
Sequence of UniProt Q8TDD1 (Q8TDD1 whole entry, looked up): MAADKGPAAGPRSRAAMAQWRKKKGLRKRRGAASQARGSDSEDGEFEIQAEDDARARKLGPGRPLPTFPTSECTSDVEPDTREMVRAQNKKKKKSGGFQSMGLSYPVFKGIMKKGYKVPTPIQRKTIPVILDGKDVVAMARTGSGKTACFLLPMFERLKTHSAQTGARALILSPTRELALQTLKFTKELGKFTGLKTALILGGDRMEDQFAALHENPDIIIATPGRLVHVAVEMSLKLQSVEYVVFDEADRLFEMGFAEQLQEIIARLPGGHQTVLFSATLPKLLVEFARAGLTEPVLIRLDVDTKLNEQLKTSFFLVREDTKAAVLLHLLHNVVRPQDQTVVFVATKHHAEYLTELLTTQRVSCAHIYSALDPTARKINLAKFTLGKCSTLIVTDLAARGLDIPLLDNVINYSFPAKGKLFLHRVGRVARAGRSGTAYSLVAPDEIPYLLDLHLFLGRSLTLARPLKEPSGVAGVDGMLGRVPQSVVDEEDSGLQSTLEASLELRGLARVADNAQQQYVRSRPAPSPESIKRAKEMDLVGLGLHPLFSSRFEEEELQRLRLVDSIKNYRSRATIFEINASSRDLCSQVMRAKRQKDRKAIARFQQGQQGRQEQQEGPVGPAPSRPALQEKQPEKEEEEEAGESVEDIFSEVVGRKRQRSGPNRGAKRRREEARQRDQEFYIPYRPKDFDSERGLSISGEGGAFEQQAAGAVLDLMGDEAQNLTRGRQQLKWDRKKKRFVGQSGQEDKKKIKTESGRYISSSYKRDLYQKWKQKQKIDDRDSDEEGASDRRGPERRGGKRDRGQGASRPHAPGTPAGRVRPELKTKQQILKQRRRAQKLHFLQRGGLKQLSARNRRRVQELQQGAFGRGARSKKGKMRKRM
Sequence of UniProt Q9H5X1 (Q9H5X1 whole entry, looked up): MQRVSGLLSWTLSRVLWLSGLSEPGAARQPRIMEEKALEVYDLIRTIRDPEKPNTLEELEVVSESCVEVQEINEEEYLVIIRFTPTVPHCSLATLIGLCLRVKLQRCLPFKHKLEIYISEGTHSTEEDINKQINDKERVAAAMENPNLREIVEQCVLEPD
Sequence of UniProt Q9UHD1 (Q9UHD1 whole entry, looked up): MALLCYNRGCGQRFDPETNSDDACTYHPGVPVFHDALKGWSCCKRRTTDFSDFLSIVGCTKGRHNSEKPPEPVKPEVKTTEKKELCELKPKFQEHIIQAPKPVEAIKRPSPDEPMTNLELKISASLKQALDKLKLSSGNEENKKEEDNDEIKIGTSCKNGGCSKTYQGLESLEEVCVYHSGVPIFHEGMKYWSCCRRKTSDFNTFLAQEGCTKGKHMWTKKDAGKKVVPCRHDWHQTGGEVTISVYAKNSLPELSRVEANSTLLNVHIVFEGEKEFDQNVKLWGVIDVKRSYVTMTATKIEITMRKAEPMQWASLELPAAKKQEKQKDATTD
Sequence of UniProt Q14019 (Q14019 whole entry, looked up): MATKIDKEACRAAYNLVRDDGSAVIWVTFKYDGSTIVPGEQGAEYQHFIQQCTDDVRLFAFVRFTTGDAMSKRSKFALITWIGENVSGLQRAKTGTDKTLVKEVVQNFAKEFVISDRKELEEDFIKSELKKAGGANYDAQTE
Sequence of UniProt Q8NF50 (Q8NF50 whole entry, looked up): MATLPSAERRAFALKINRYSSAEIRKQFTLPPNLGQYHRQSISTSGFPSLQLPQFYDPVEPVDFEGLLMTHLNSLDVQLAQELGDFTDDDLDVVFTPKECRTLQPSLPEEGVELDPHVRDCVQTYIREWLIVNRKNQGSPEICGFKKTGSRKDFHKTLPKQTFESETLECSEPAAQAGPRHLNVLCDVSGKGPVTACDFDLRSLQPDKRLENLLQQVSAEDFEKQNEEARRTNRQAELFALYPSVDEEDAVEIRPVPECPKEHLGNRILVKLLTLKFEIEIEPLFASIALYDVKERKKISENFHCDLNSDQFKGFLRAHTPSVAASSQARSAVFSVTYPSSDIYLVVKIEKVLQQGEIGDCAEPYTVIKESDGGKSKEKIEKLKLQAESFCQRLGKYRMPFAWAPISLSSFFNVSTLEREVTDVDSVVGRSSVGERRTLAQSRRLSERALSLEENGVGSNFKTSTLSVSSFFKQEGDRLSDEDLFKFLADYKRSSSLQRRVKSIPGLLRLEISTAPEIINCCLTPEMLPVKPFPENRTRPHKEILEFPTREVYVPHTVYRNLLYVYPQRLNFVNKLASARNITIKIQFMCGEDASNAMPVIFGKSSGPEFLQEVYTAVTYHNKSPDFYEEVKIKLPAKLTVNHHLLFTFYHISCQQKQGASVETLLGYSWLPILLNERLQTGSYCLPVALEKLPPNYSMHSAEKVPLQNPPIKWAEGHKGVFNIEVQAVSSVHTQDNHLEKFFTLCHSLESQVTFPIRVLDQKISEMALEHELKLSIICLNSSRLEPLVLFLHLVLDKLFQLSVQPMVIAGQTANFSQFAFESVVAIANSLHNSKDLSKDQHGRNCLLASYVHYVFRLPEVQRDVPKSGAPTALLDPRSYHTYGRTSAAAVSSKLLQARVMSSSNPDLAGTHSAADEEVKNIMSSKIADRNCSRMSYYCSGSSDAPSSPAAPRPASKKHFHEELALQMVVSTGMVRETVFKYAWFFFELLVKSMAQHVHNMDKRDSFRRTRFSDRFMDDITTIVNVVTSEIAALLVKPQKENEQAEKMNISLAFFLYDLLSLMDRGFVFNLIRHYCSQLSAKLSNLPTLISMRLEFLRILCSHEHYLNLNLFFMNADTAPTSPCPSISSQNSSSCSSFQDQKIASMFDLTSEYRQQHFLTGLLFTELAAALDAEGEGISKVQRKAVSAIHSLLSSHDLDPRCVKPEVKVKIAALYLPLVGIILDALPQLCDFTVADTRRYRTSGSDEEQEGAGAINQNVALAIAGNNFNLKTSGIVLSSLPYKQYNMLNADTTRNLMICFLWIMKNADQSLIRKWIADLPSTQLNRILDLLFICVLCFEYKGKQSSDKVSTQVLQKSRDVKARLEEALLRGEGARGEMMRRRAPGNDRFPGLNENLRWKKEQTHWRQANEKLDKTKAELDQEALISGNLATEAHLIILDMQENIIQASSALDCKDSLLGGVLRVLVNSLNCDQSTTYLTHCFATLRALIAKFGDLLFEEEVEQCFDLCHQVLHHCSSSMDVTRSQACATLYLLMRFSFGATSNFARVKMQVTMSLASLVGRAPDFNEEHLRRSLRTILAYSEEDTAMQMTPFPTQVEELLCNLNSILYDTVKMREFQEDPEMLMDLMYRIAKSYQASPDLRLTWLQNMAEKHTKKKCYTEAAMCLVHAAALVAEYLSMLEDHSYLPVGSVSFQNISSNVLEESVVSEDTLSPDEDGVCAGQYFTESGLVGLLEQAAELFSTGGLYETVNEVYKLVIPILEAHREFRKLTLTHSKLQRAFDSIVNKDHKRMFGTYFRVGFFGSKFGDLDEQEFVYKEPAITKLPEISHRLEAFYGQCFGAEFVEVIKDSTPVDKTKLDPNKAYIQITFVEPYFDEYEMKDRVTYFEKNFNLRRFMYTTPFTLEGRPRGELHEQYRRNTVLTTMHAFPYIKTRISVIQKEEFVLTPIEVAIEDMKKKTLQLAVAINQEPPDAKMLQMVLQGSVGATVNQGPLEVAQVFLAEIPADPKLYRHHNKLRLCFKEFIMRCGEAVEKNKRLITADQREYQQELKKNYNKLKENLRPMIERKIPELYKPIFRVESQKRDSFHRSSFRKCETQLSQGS
Sequence of UniProt P67870 (P67870 whole entry, looked up): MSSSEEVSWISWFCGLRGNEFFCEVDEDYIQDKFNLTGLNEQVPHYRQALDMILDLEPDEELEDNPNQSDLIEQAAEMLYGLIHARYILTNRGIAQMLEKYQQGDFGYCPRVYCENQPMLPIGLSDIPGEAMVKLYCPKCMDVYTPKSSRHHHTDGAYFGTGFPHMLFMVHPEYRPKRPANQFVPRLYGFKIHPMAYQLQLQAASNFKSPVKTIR

Compound in one test: C1CN(CCC1(CC2=CC=C(C=C2)Cl)N)C3=NC=NC4=C3C=CN4
Nature of the test: log2 fold change, soluble protein after heating vs DMSO (PISA); higher = thermal stabilisation; K562 lysate, 10 uM; active = over 0.2 and 3.5 SD of the protein, either way, in both replicates (recomputed). Summed up: (§1)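 Dounce homogenisation of K562 pellets in PBS pH 7.4 with 1 mM MgCl2 produced a crude extract, used at 1 mg/mL protein. Exposure to 10 μM compound lasted 30 min, and aliquots were then heated for 3 min across 48°C-58°C, pooled and brought to 0.5% NP-40 at 4°C. The supernatant after 21,000xg for 90 min was quantified by TMTpro 16plex LC-MS/MS with channel sums equalised. Duplicate values are given as log-two fold change in thermal stability relative to solvent controls.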
In the case of DLGAP5 (UniProt Q15398), the log2 fold change was -0.013.
Same read-out and setting: as for DCTN1 (UniProt Q14203), the figure is -0.003; as for DOCK10 (UniProt Q96BY6), -0.028.
Still for that read-out and setting: in the case of DFFB (UniProt O76075) it was -0.019.
On the same count and under the same terms, as for CWC22 (UniProt Q9HCG8), the figure is -0.006.
On to CHMP4A isoform 2 (UniProt Q9BY43), for which the log2 fold change is -0.007.
On to DDX54 isoform 2 (UniProt Q8TDD1), for which the log2 fold change was 0.014.
On the same count and under the same terms, as for DLG3 isoform 2 (UniProt Q92796), the figure is -0.001; as for COG3 (UniProt Q96JB2), -0.01; as for CMPK2 (UniProt Q5EBM0), 0.031.
The same measure, in the same setting: in the case of CNOT6L (UniProt Q96LI5) it was -0.012; in that of CSK (UniProt P41240), 0.033.
Still for that read-out and setting: in the case of CYP24A1 (UniProt Q07973) it was -0.011; in that of DAZAP1 (UniProt Q96EP5), -0.004; in that of CNIH4 (UniProt Q9P003), -0.131.
Take DNM2 (UniProt P50570): the log2 fold change is -0.008.
Still for that read-out and setting: as for CMIP (UniProt Q8IY22), the figure is -0.023; as for COQ9 (UniProt O75208), 0.029; as for CNOT2 (UniProt Q9NZN8), 0.012.
Same read-out and setting: in the case of DOCK8 (UniProt Q8NF50) it was -0.021; in that of CSNK2B (UniProt P67870), 0.041; in that of CPT1A (UniProt P50416), 0.024.
Same read-out and setting: in the case of DNAH10 (UniProt Q8IVF4) it was 0.036; in that of CKAP2 (UniProt Q8WWK9), 0.046; in that of CIC (UniProt I3L2J0), -0.04.
For COTL1 (UniProt Q14019), the log2 fold change is 0.008.
The same measure, in the same setting: as for CHORDC1 (UniProt Q9UHD1), the figure is 0.015; as for CXorf38 (UniProt Q8TB03), -0.031.
On to DHFR (UniProt P00374), for which the log2 fold change was 0.019.
On the same count and under the same terms, in the case of CORO1A (UniProt P31146) it was -0.031; in that of CHUK (UniProt O15111), -0.002.
In the case of DIAPH3 (UniProt Q9NSV4), the log2 fold change was -0.082.
Still for that read-out and setting: as for CIP2A (UniProt Q8TCG1), the figure is 0.02; as for CIAO2A (UniProt Q9H5X1), 0.009.

Compound in another test: C1COCCN1CCN2C3=CC=CC=C3N=C2NC(=O)C4=CC(=CC=C4)[N+](=O)[O-] [IRAK-1-4 Inhibitor I]
The description is as above. Summed up: as §1
Turning to DLGAP5 (UniProt Q15398), the log2 fold change was -0.009.
As to DCTN1 (UniProt Q14203), the log2 fold change is -0.005.
The same measure, in the same setting: in the case of DOCK10 (UniProt Q96BY6) it was -0.017.
As to DFFB (UniProt O76075), the log2 fold change is 0.008.
On the same count and under the same terms, in the case of CWC22 (UniProt Q9HCG8) it was -0.017.
Same read-out and setting: as for CHMP4A isoform 2 (UniProt Q9BY43), the figure is -0.016; as for DDX54 isoform 2 (UniProt Q8TDD1), -0.058; as for DLG3 isoform 2 (UniProt Q92796), -0.056.
The same measure, in the same setting: as for COG3 (UniProt Q96JB2), the figure is 0.012; as for CMPK2 (UniProt Q5EBM0), 0.024; as for CNOT6L (UniProt Q96LI5), 0.002.
CSK (UniProt P41240): the log2 fold change is 0.053.
Same read-out and setting: in the case of CYP24A1 (UniProt Q07973) it was 0.07.
With DAZAP1 (UniProt Q96EP5), the log2 fold change was 0.012.
The same measure, in the same setting: in the case of CNIH4 (UniProt Q9P003) it was -0.078; in that of DNM2 (UniProt P50570), 0; in that of CMIP (UniProt Q8IY22), -0.011.
Still for that read-out and setting: in the case of COQ9 (UniProt O75208) it was -0.011.
Turning to CNOT2 (UniProt Q9NZN8), the log2 fold change is 0.007.
Still for that read-out and setting: as for DOCK8 (UniProt Q8NF50), the figure is 0.014.
As for CSNK2B (UniProt P67870), the log2 fold change is 0.021.
Same read-out and setting: in the case of CPT1A (UniProt P50416) it was -0.008; in that of DNAH10 (UniProt Q8IVF4), 0.054; in that of CKAP2 (UniProt Q8WWK9), 0.014.
On the same count and under the same terms, in the case of CIC (UniProt I3L2J0) it was 0.04; in that of COTL1 (UniProt Q14019), -0.03; in that of CHORDC1 (UniProt Q9UHD1), -0.016.
Regarding CXorf38 (UniProt Q8TB03), the log2 fold change is 0.026.
Consider DHFR (UniProt P00374), for which the log2 fold change is -0.055.
On the same count and under the same terms, as for CORO1A (UniProt P31146), the figure is 0.021.
The same measure, in the same setting: in the case of CHUK (UniProt O15111) it was -0.044; in that of DIAPH3 (UniProt Q9NSV4), -0.041; in that of CIP2A (UniProt Q8TCG1), 0.007.
Same read-out and setting: in the case of CIAO2A (UniProt Q9H5X1) it was 0.032.

Compound in a further test: C=CC(=O)N1CCC[C@@H](n2nc(-c3ccc(Oc4ccccc4)cc3)c3c(N)ncnc32)C1 [ibrutinib]
Described as above. Summed up:
as §1
As to DLGAP5 (UniProt Q15398), the log2 fold change is 0.004.
As to DCTN1 (UniProt Q14203), the log2 fold change is -0.005.
On the same count and under the same terms, as for DOCK10 (UniProt Q96BY6), the figure is -0.151.
Same read-out and setting: in the case of DFFB (UniProt O76075) it was 0.076; in that of CWC22 (UniProt Q9HCG8), 0.027; in that of CHMP4A isoform 2 (UniProt Q9BY43), -0.002.
Still for that read-out and setting: in the case of DDX54 isoform 2 (UniProt Q8TDD1) it was -0.005; in that of DLG3 isoform 2 (UniProt Q92796), 0.034.
In the case of COG3 (UniProt Q96JB2), the log2 fold change was 0.026.
On to CMPK2 (UniProt Q5EBM0), for which the log2 fold change is 0.012.
Still for that read-out and setting: as for CNOT6L (UniProt Q96LI5), the figure is 0.02.
Take CSK (UniProt P41240): the log2 fold change was 0.891 (active).
Still for that read-out and setting: in the case of CYP24A1 (UniProt Q07973) it was 0.01; in that of DAZAP1 (UniProt Q96EP5), -0.031.
Same read-out and setting: as for CNIH4 (UniProt Q9P003), the figure is 0.13; as for DNM2 (UniProt P50570), 0.014.
On the same count and under the same terms, in the case of CMIP (UniProt Q8IY22) it was 0.057; in that of COQ9 (UniProt O75208), 0.104; in that of CNOT2 (UniProt Q9NZN8), 0.022.
Regarding DOCK8 (UniProt Q8NF50), the log2 fold change is -0.033.
On the same count and under the same terms, in the case of CSNK2B (UniProt P67870) it was -0.004; in that of CPT1A (UniProt P50416), 0.042; in that of DNAH10 (UniProt Q8IVF4), 0.038.
Same read-out and setting: in the case of CKAP2 (UniProt Q8WWK9) it was -0.065; in that of CIC (UniProt I3L2J0), 0.036; in that of COTL1 (UniProt Q14019), 0.038.
On the same count and under the same terms, as for CHORDC1 (UniProt Q9UHD1), the figure is -0.002.
As to CXorf38 (UniProt Q8TB03), the log2 fold change is 0.054.
Same read-out and setting: as for DHFR (UniProt P00374), the figure is -0.013; as for CORO1A (UniProt P31146), 0.028.
On the same count and under the same terms, as for CHUK (UniProt O15111), the figure is 0.034; as for DIAPH3 (UniProt Q9NSV4), 0.012; as for CIP2A (UniProt Q8TCG1), 0.022.
On to CIAO2A (UniProt Q9H5X1), for which the log2 fold change is 0.005.

For the origin of these results see the supplement of paper PMC10849652.
